Reference: PubChem BioAssay
Activity calls are given as the source filed them.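 How the source made its calls, unless noted: active means NADPH fluorescence slope more negative than the mean of all samples by about 3 SD, 99.7% confidence; inactive means the rest.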

Experiments:
[1] = inhibitors of TNFa-induced NFkB p65 translocation, primary screen, imaging, HUVEC, MLSMR starter and 10KST1 sets (AID 438;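 active means inhibition above 20% together with a positive visual image hit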;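 further: compound added about 3h40 before a 20 min TNFalpha stimulation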;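 on inhibition: signal is the nuclear over cytoplasmic p65 intensity ratio per well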); conditions: HUVEC TNFa-induced p65 nuclear translocation; cell count: measured here: nuclei count (cytotoxicity indicator), at 2.08 µM; inhibition: at 2 µM, stronger effect = higher value, 0% TNFa-plus-vehicle, 100% no-TNFa wells
[2] = reduction of polyQ htt aggregates in cells – imaging, exon1htt(103Q)mCFP cells, high-content imaging, primary screen (AID 483;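 active means visual image review flags a hit and inhibition of aggregation exceeds 20%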;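 further: compound exposure lasted 3 days before fixation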;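 on nuclei count: percent of the per-plate median nuclei count of sample wells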); conditions: exon1htt(103Q)mCFP cell line, aggregate imaging, at 2 µM; inhibition of aggregation: stronger effect = higher value; nuclei count: measured here: cell count, toxicity
[3] = endothelial E-selectin expression blockers – imaging, HUVEC, immunofluorescence, MLSMR starter and 10KST1 sets, primary screen (AID 487;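 active means visually confirmed hit in the image check and inhibition above 20%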;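 on inhibition: signal is fraction of cell area covered by stained E-selectin grains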;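 on nuclei count: 100% = median nuclei count of all wells on the same plate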); conditions: HUVEC TNFalpha-induced E-selectin immunofluorescence imaging, at 2 µM; inhibition: stronger effect = higher value; nuclei count: measured here: cell number, toxicity
[4] = target: Voltage-gated potassium channel subunit beta-2 (Rattus norvegicus) (UniProt P62483); test: inhibitors of rat Kvbeta2 reductase activity – biochemical, NADPH fluorescence, primary screen (AID 622;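 active means fluorescence slope higher than the sample average by over 3 SD, cut at about -0.22 in these data, passing the limit was not always enough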;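 further: slope of raw intensity against log time taken from 70 to 1610 s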); conditions: recombinant KvBeta, 4-cyanobenzaldehyde reduction, at 10 µM, stronger effect = higher value
Chain of Voltage-gated potassium channel subunit beta-2 (Rattus norvegicus) (P62483 whole entry, looked up): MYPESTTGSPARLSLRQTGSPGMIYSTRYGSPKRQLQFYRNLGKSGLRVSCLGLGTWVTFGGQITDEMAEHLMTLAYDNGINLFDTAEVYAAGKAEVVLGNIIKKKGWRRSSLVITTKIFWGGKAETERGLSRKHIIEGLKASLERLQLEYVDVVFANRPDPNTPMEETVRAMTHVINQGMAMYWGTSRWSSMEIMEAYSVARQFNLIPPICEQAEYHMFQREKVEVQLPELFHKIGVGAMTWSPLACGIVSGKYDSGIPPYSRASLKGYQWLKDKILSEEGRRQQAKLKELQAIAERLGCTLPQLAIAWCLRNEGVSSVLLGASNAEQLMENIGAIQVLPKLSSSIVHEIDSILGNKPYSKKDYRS

[5] = target: Voltage-gated potassium channel subunit beta-2 (Rattus norvegicus) (UniProt P62483); test: enhancers of rat Kvbeta2 NADPH turnover – biochemical, NADPH fluorescence, primary screen (AID 623); conditions: Recombinant KvBeta, NADPH fluorescence decrease slope, 10 min; at 10 µM; stronger effect = lower value;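 further: fluorescence intensity change per second fitted from 20 to 320 s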
[6] = target: Alpha-2C adrenergic receptor (Homo sapiens) (UniProt P18825); test: compounds altering alpha2C-coupled GIRK flux – cell-based, HEK293 alpha2C/GIRK1/2, thallium flux, primary screen (AID 624;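 active means fluorescence slope after compound addition differing from the mean of all screened samples at 99.7% confidence, in either direction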;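 further: slope of fluorescence ratio to pre-addition baseline per second over 15 to 24 s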); conditions: thallium flux BTC fluorescence, at 10 µM, actives lie on both sides
Chain of Alpha-2C adrenergic receptor (Homo sapiens) (P18825 whole entry, looked up): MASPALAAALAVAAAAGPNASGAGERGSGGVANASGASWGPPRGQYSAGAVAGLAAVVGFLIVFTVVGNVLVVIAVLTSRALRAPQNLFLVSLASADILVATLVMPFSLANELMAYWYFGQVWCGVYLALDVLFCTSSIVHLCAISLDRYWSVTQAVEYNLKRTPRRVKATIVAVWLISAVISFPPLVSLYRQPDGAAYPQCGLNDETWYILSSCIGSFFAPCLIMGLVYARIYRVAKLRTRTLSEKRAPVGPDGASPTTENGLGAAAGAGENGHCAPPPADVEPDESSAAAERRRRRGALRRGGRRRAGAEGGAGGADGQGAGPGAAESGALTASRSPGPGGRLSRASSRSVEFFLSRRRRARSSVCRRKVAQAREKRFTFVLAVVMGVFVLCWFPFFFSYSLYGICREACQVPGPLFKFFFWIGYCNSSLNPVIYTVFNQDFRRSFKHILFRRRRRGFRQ

[7] = blockers of RIG-like receptor reporter activation – cell-based, Sendai virus stimulus, luciferase, 10K MLSCN set, TLR/RLR signaling modifier project, primary screen (AID 602276;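 active means inhibition at or above 50% at 10 µM; inactive means inhibition below 50%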;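 further: firefly luciferase from ISG56 promoter only with Renilla not read in this screen; 0% = Sendai virus plus DMSO and 100% = medium plus DMSO without virus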); conditions: HEK293 RL24 IRF3 luciferase reporter, at 10 µM, stronger effect = higher value
[8] = TLR3 IRF3 reporter activation blockers – cell-based, poly I:C stimulus, luciferase, 10K MLSCN set, primary screen (AID 602277;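 active means inhibition of the reporter signal at or above 50%; inactive means inhibition below 50%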); conditions: HEK293-TLR3 RL24 IRF3 luciferase reporter, at 10 µM, stronger effect = higher value

Compound	cell count [1]	inhibition [1]	inhibition of aggregation [2]	nuclei count [2] [%]	inhibition [3]	nuclei count [3] [%]	fluorescence slope [4]	NADPH fluorescence slope [5]	slope [6]	inhibition [7]	inhibition [8]
N#Cc1c2n(c(=O)[nH]c1=O)CCCCC2	270	14.4% (inactive)	18.2% (inactive)	113	16.1% (inactive)	110	-0.5 (inactive)	-0.000252 (inactive)	0.00665 (inactive)	-7.37% (inactive)	0.231% (inactive)
Cn1c(=O)cc(NCCc2ccccc2)[nH]c1=O	304	3.4% (inactive)	-8% (inactive)	116	-199% (inactive)	156	-0.43 (inactive)	-0.0001 (inactive)	0.00647 (inactive)	7.54% (inactive)	27.3% (inactive)
CCC(C(=O)OCC(=O)Nc1c(C)n(C)n(-c2ccccc2)c1=O)c1ccccc1 (stereo not drawn)	640	6.8% (inactive)	5.9% (inactive)	89.5	-53% (inactive)	122	-0.539 (inactive)	5.3e-06 (inactive)	0.00674 (inactive)	7.71% (inactive)	15.4% (inactive)
CCC(=O)Nc1ccc(NC(=O)c2cccc(OC)c2)nc1	742	-7.5% (inactive)	-5.7% (inactive)	105	-92.8% (inactive)	160	-0.465 (inactive)	1.2e-05 (inactive)	0.00556 (inactive)	-60.4% (inactive)	-106% (inactive)
Cc1noc(C)c1S(=O)(=O)N1CCN(Cc2ccc3c(c2)OCO3)CC1	730	2.5% (inactive)	0.3% (inactive)	106	-16.7% (inactive)	117	-0.542 (inactive)	-2e-05 (inactive)	0.00533 (inactive)	4.24% (inactive)	18.3% (inactive)
CCOC(=O)CC(=O)c1cc(OC)c(OC)c(OC)c1	640	-0.6% (inactive)	-4.2% (inactive)	105	-56% (inactive)	106	-0.432 (inactive)	-2.1e-05 (inactive)	0.00534 (inactive)	5.89% (inactive)	12.4% (inactive)
O=S(=O)(NCc1cn2ccsc2n1)c1ccc2c(c1)OCCO2	600	8.2% (inactive)	-3.9% (inactive)	71	51.6% (inactive)	72.2	-0.502 (inactive)	-3.9e-05 (inactive)	0.00564 (inactive)	5.63% (inactive)	11.2% (inactive)
Cc1cc(C)c2ccc(N)nc2c1O	408	0.1% (inactive)	22.6% (inactive)	6.8	41.6% (inactive)	107	-0.462 (inactive)	-5e-05 (inactive)	0.00457 (inactive)	21% (inactive)	29.8% (inactive)
